PubChem BioAssay (NCI)
About 79,000 compounds went through this panel and 15% of them were active in at least one assay; those are over-represented in the sample as a whole. A number with no mark means an inactive call. Active and inactive are the calls of the source. Rule as the data show it: active = growth inhibition above about 70%; inactive = the rest.

assay: NCI Yeast Anticancer Drug Screen. Data for the bub3 strain (AID 167); details: S. cerevisiae bub3 mutant strain, at 50.0 µM, stronger effect = higher value
Summary of the method: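 Readout: yeast growth inhibition, expressed relative to vehicle-only wells. The test organism is a mutant strain from a panel with lesions in DNA repair or checkpoint genes.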

Row | Compound | growth inhibition
1 | O=C(Nc1ccc(S(=O)(=O)F)cc1)/C(=C\c1ccc([N+](=O)[O-])cc1)c1cccc(Cl)c1 | -0.7%
2 | O=C(Nc1c(O)[nH]c(=S)[nH]c1=O)c1ccco1 | -13.2%
3 | Cc1cc(S(=O)(=O)F)ccc1NC(=O)NCc1ccc([N+](=O)[O-])cc1 | 18.1%
4 | N#CC[CH2][Sn]([I])([c]1ccccc1)[c]1ccccc1 | 98.8% (active)
5 | CCOP(=O)(O)OCC.[Y] | 6.5%
6 | C1CCN2CC3CONC3C2C1 (centres undefined) | -6.2%
7 | CCOP(=O)(OCC)/C(C#N)=C/C=C/c1ccco1 | -40.1%
8 | CCOP(=S)(OCC)S/C(C(=O)NC)=C(/C)O | 55.5%
9 | O=C1NN2CCCN=C2c2cnccc21 | 27.6%
10 | COc1cc(O)c2c(O)c3c(=O)cc(C)oc3cc2c1 | -1.95%
11 | COC1C(O)CC(OC2CC(Oc3cc4cc5c(c(O)c4c(O)c3C)C(=O)[C@@H](OC3CC(OC4CC(OC6CC(C)(O)C(OC(C)=O)C(C)O6)C(O)C(C)O4)C(O)C(C)O3)[C@H]([C@H](OC)C(=O)[C@@H](O)[C@@H](C)O)C5)OC(C)C2OC(C)=O)OC1C (some centres undefined) | 7.1%
12 | Cc1cccc2c1[se]c1ccccc12 | 2.7%
13 | O=N[O-].[Co].[NH-]CC[NH-].[NH-]CC[NH-].[NH2-] | 4.85%
14 | CN1C(=O)c2ccccc2NC(=O)C12O[C@@H]2c1ccccc1 (some centres undefined) | -9.7%
15 | CCC(C)(C)C(=O)Nc1cccc(OC(=O)NC)c1 | 13.2%
16 | CCNc1ccc([N+](=O)[O-])cc1[N+](=O)[O-] | -6.4%
17 | COc1cc(N=Nc2ccc([N+](=O)[O-])cc2)c([OH+]C)cc1[N+]#N.COc1cc(N=Nc2ccc([N+](=O)[O-])cc2)c([OH+]C)cc1[N+]#N.[Cl][Zn][Cl] | 17.9%
18 | O=C(Nc1cc(Cl)c(Cl)cc1Cl)C(=O)C1C(=O)NC(=S)NC1=O | 12.9%
19 | COS(=O)(=O)c1ccc(C)cc1 | -7.7%
20 | COc1ccc(C(CC(=O)O)CC(=O)N(CCCl)CCCl)cc1C (centres undefined) | 63.7%
21 | CC(C)(C)N1OC1c1cccc(Cl)c1 (centres undefined) | -2.85%
22 | CCCCCCCCCCC(O)[C@H]1CCC(C2CC[C@H]([C@H](O)CCCCCCCCCCC(O)CC3=CC(C)OC3=O)O2)O1 (some centres undefined) | 0.85%
23 | Nc1ccc(CCc2ccc(S(=O)(=O)F)cc2)cc1 | 92.7% (active)
24 | O=[N+]([O-])c1cccc([As](=O)(O)c2ccc(O)c([N+](=O)[O-])c2)c1 | 20.4%

assay: NCI Yeast Anticancer Drug Screen. Data for the mlh1 rad18 strain (AID 175); details: S. cerevisiae mlh1 rad18 strain growth inhibition; at 50.0 µM; stronger effect = higher value
Summary of the method: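 Compound-treated yeast growth, normalised to vehicle controls. Strain bears defined DNA repair mutations.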

Row | Compound | growth inhibition
25 | O=P(Oc1ccccc1)(Oc1ccccc1)C(O)c1ccccc1 (centres undefined) | -2%
26 | CNC(=O)C(Cl)Cl | 6.15%
27 | CCOC(=O)CC(Br)C(=O)CBr (centres undefined) | -9.6%
28 | CC(C)C1NC(C(C)C)N2C(C(C)C)N12 (centres undefined) | -1.5%
29 | O=[C-]C(F)(F)F.[C-]#[O+].[C-]#[O+].[C-]#[O+].[Mo].[c-]1[c-][c-][cH-][c-]1 | 7.05%
30 | COc1ccc2ccc([Se]c3ccc4ccc(OC)cc4c3)cc2c1 | -1.1%
31 | Nc1cccc2c1Cc1cc([N+](=O)[O-])ccc1-2 | -1.4%
32 | CN(C)CCNC(=O)c1ccc(N(CCCl)CCCl)c([N+](=O)[O-])c1[N+](=O)[O-] | 34%
33 | O=S(=O)(O)C(Br)(Br)Br | 28.2%
34 | FC(F)(F)C(OP(OC(C(F)(F)F)C(F)(F)F)OC(C(F)(F)F)C(F)(F)F)C(F)(F)F | 28.1%
35 | CCCCCCCCCCCCCCCC(=O)[O][Hg][c]1ccccc1 | 98.8% (active)
36 | O=[N+]([O-])c1ccc(OCc2ccc(S(=O)(=O)F)cc2Cl)c(Cl)c1 | -3.6%
37 | Oc1ccc(Nc2ncnc3nc[nH]c23)cc1CN(CCCl)CCCl | 3.65%
38 | CCOC(=O)C[S][Sn]([Cl])([Cl])[S]CC(=O)OCC | -18.1%
39 | CCCn1cc2c3c(cccc31)[C@H]1C[C@@H](C)CN(C)[C@@H]1C2 | 36.5%
40 | CC(C)c1cccc(C(C)C)c1NC(=O)/C(CC(=O)CC(c1ccccc1)c1c(O)c2ccccc2oc1=O)=N/O (centres undefined) | 18.3%
41 | O=C(Nc1ccc(S(=O)(=O)F)cc1)/C(=C\c1ccc([N+](=O)[O-])cc1)c1cccc(Cl)c1 | 11.1%
42 | O=C(Nc1c(O)[nH]c(=S)[nH]c1=O)c1ccco1 | -16%
43 | Cc1cc(S(=O)(=O)F)ccc1NC(=O)NCc1ccc([N+](=O)[O-])cc1 | 10.1%
44 | N#CC[CH2][Sn]([I])([c]1ccccc1)[c]1ccccc1 | 98.1% (active)

Row | Compound | growth inhibition
45 | CCOP(=O)(O)OCC.[Y] | 11.2%
46 | C1CCN2CC3CONC3C2C1 (centres undefined) | -3.05%
47 | CCOP(=O)(OCC)/C(C#N)=C/C=C/c1ccco1 | 1.8%
48 | CCOP(=S)(OCC)S/C(C(=O)NC)=C(/C)O | 79.7% (active)
49 | O=C1NN2CCCN=C2c2cnccc21 | -7.4%
50 | COc1cc(O)c2c(O)c3c(=O)cc(C)oc3cc2c1 | -5.35%
51 | COC1C(O)CC(OC2CC(Oc3cc4cc5c(c(O)c4c(O)c3C)C(=O)[C@@H](OC3CC(OC4CC(OC6CC(C)(O)C(OC(C)=O)C(C)O6)C(O)C(C)O4)C(O)C(C)O3)[C@H]([C@H](OC)C(=O)[C@@H](O)[C@@H](C)O)C5)OC(C)C2OC(C)=O)OC1C (some centres undefined) | 29.2%
52 | Cc1cccc2c1[se]c1ccccc12 | -17.1%
53 | O=N[O-].[Co].[NH-]CC[NH-].[NH-]CC[NH-].[NH2-] | -2.4%
54 | CN1C(=O)c2ccccc2NC(=O)C12O[C@@H]2c1ccccc1 (some centres undefined) | -16.9%
55 | CCC(C)(C)C(=O)Nc1cccc(OC(=O)NC)c1 | -16.9%
56 | CCNc1ccc([N+](=O)[O-])cc1[N+](=O)[O-] | 5.9%
57 | COc1cc(N=Nc2ccc([N+](=O)[O-])cc2)c([OH+]C)cc1[N+]#N.COc1cc(N=Nc2ccc([N+](=O)[O-])cc2)c([OH+]C)cc1[N+]#N.[Cl][Zn][Cl] | 12.6%
58 | O=C(Nc1cc(Cl)c(Cl)cc1Cl)C(=O)C1C(=O)NC(=S)NC1=O | -22.4%
59 | COS(=O)(=O)c1ccc(C)cc1 | -3.75%
60 | COc1ccc(C(CC(=O)O)CC(=O)N(CCCl)CCCl)cc1C (centres undefined) | 24.4%
61 | CC(C)(C)N1OC1c1cccc(Cl)c1 (centres undefined) | 36.5%
62 | CCCCCCCCCCC(O)[C@H]1CCC(C2CC[C@H]([C@H](O)CCCCCCCCCCC(O)CC3=CC(C)OC3=O)O2)O1 (some centres undefined) | 5.2%
63 | Nc1ccc(CCc2ccc(S(=O)(=O)F)cc2)cc1 | 92.6% (active)
64 | O=[N+]([O-])c1cccc([As](=O)(O)c2ccc(O)c([N+](=O)[O-])c2)c1 | 4.65%
